A selection: hits, their analogues and other compounds. The true share with any hit is near 12%.
NS1 inh = inhibitors of influenza NS1 protein function | actives 0.4% (n = 270,000) | AID 2326 | Potency, µM (series often up to 46.1 µM); calls by dose curve; note: actives are rising curves; nearly all actives have a fitted effect of over 50% in size
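In this qHTS, NS1 from influenza A is expressed in budding yeast, where it slows growth. Cells are switched from glucose to 2% galactose medium (pH 6.0, -URA), treated with compound, and growth recovery is read at OD600.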
Pf growth 48h = P. falciparum growth inhibition at 48 hours (one generation); P. falciparum luciferase growth in erythrocytes, 48 h; Potency, µM (doses to about 28.7 µM), hits mostly inhibitors; actives 5.9% (n = 310,000)
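Erythrocytes infected with P. falciparum carrying an integrated firefly luciferase reporter (2% hematocrit, 0.1% parasitemia final) were exposed to compounds in RPMI 1640 with 0.5% Albumax at 37 C, 5% CO2. Growth inhibition was scored as reduced luminescence.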
AMA1 RON2 block = disrupts binding of P. falciparum AMA1 to RON2. AlphaScreen AMA1-biotinylated RON2 peptide binding. Potency, µM (series often up to 58.2 µM), usual class: inhibitors. actives 0.2% (n = 360,000); note: nearly all actives have a fitted effect of over 45% in size
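AMA1 (3D7) with his tag at 25 nM final met compounds first, then biotinylated RON2 peptide at 25 nM; detection used donor plus acceptor beads, 10 µg/mL apiece, read by AlphaScreen after 30 min at room temperature.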
Pf growth 96h = P. falciparum growth inhibition at 96 hour, primary screen for plastid delayed-death inhibitors; P. falciparum luciferase reporter growth, 96 h; Potency, µM (titrated, usually from 28.7 µM), most hits filed as inhibitors; AID 504834; actives 6.9% (n = 320,000)
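P. falciparum expressing integrated firefly luciferase, in erythrocytes at 2% hematocrit, 0.05% parasitemia, incubated with compounds 96 h at 37 C, 5% CO2. Growth inhibition read as loss of luminescence; two-generation exposure targets delayed-death apicoplast inhibitors.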
SARS PLP yeast = SARS-CoV PLP inhibition in yeast; AID 485353; actives 0.19% (n = 330,000); S. cerevisiae expressing SARS-CoV PLpro, growth rescue; Potency, µM (highest dose often 32.9 µM), hits mostly activators; calls by dose curve; note: nearly all actives have a fitted effect of over 55% in size
HCV inhibitor = HCV inhibition | Huh7.5.1 HCVcc-Cre infection, luciferase reporter, 44 h | Potency, µM (top dose mostly 41.8 µM), most hits filed as inhibitors | actives 3.4% (n = 340,000) | AID 651820
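Seed cells (1,000/well) for 4 h; treat with compound and infect with HCVcc-Cre, moi about 0.5. Incubate 44 h, then detect luciferase activity.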
Numbers stand for hits; i = inactive; ? = inconclusive; nt = no result shown; [ ] = another dose, or the depositor's remark. Unless noted, calls come from the whole dose curve; as a rule, active = well fitted curve in the direction sought with a large enough effect; inconclusive = small, poorly fitted or top-dose-only effect, or another doubt; inactive = no such curve, though single readings can be large; an effect the other way counts as inactive or inconclusive.

SMILES	NS1 inh	Pf growth 48h	AMA1 RON2 block	Pf growth 96h	SARS PLP yeast	HCV inhibitor
CCCCNC(=O)/C(C#N)=C/c1ccc(F)cc1F	nt	i	i	i	i	i
CCOC(=O)C1=C(C)N=C2SC(CC)C(=O)N2C1c1cccc(F)c1 (stereo not given)	i	i	i	10.4µM	i	i
Cc1sc2nc(SCc3nc(-c4cccs4)no3)n(-c3ccccc3)c(=O)c2c1C	?	?	i	?	i	i
C/C(=N/NS(=O)(=O)c1cc(C)ccc1C)c1ccc2c(c1)OCO2	i	i	i	12µM	i	i
COc1cc(OC)cc(C(=O)Nc2ccc(C(=O)Nc3ccccc3OC)cc2)c1	nt	nt	i	nt	i	11.2µM
OCC[C@@H]1C[C@H](O)[C@@H](O)[C@]2(CCc3ccccc3CO2)O1	i	i	i	i	i	i
COc1ccc(C(=O)NC2CCCCC2)cc1OC1CCN(C(C)C)CC1	i	?	i	6.57µM	i	nt
CCN1CCCc2cc(CN(CCN3CCOCC3)C(=S)Nc3cccc(OC)c3)ccc21	nt	?	i	?	i	i
CC1CCN(CCCNC(=O)c2n[nH]c(=O)c3ccccc23)CC1	i	i	i	12µM	i	i
COc1ccc(NC(=O)c2nnn(CC(=O)Nc3ccc4c(c3)OCO4)c2N)cc1OC	i	i	i	?	i	?
O=C(N/N=C/c1ccc[nH]1)c1sc2ccccc2c1Cl	i	?	i	6.57µM	i	?
COc1cc(-c2nn3c(-c4ccco4)nnc3s2)cc(OC)c1OC	i	i	nt	?	i	nt
O=C(COc1ccc(S(=O)(=O)N2CCOCC2)cc1)Nc1ccc(Br)cc1	nt	nt	i	nt	i	10µM
CCCCCCn1c(N2CCN(c3ccccc3)CC2)nc2c1c(=O)n(C)c(=O)n2C	i	6.6µM	?	nt	i	?
Cc1ccc(OC(=O)C23CC4CC(CC(C4)C2)C3)c(C)n1	i	i	i	i	i	i
COc1ccccc1NC(=O)Cc1csc(NC(=S)Nc2ccccc2)n1	i	i	i	i	i	12.6µM
COCCSc1nc2sc3c(c2c(=O)n1-c1ccccc1)CCN(C)C3	i	nt	i	?	i	?
CCn1c(O)c(/C=C2\C=Nc3ccccc32)sc1=O	i	i	i	7.4µM	i	?
CCCN(CC1CCCO1)C(=O)c1cc(COc2ccc(F)cc2F)on1 (stereo not given)	i	i	i	11.7µM	i	nt
CCCCCCc1cc2cc(C(=O)Nc3ccccc3)c(=O)oc2cc1O	i	?	i	?	i	4.5µM
COc1ccc(CCC(=O)Nc2ccc(S(=O)(=O)N3CCCC3)cc2)cc1OC	nt	?	i	?	i	?
COc1cc(/C=C2/C(=O)NN(c3ccc(C)c(Cl)c3)C2=O)cc([N+](=O)[O-])c1O	i	i	i	i	i	i
Cc1ccc(OCC(=O)Nc2nnc(S(=O)(=O)N3CCCCCC3)s2)cc1	i	i	i	?	i	i
CCC(=O)N1CCc2cc(S(=O)(=O)N3CCN(c4ccccc4)CC3)ccc21	i	i	i	?	i	i
C[n+]1ccccc1COc1ccc(C(C)(C)C)cc1	i	?	i	0.37µM	i	?
SMILES	NS1 inh	Pf growth 48h	AMA1 RON2 block	Pf growth 96h	SARS PLP yeast	HCV inhibitor
Cc1ccc(S(=O)(=O)c2c(CO)c(-c3ccccc3)nn2C)cc1	i	i	i	i	i	i
O=C(NCCCN1CCCC1)c1ccc(Cn2c(=S)[nH]c3ccc(Br)cc3c2=O)cc1	nt	13.1µM	nt	i	i	nt
OCCNCc1cccc2ccccc12	i	i	i	i	i	i
Cc1ccc(-n2[nH]c(C)c(/C=N/c3ccccn3)c2=O)cc1	i	i	i	i	i	i
CCS(=O)(=O)Nc1cccc(C(=C2CCCCC2)c2cnc[nH]2)c1	i	11.7µM	i	?	nt	i
O=C(COc1ccc2c(-c3ccccc3)cc(=O)oc2c1)Nc1ccc(CCO)cc1	i	i	i	i	i	7.1µM
Cc1ccc(NS(=O)(=O)c2ccc(NC(=O)c3cccc(NC(=O)C(C)C)c3)cc2)cc1	i	i	i	1.7µM	i	10µM
Cc1nnc(SCc2nc3sc4c(c3c(=O)[nH]2)CCCC4)[nH]c1=O	i	i	i	i	i	i
CC(C)CCn1cnc2c(cnn2-c2ccc(F)cc2)c1=O	i	i	i	nt	i	10µM
COc1ccc(C(=O)NCC(=O)N/N=C/c2cccc(OC(=O)c3ccco3)c2)cc1OC	nt	i	i	i	i	i
O=C1CC(Cc2ccc(Br)cc2)C(=O)N1c1ccccc1 (stereo not given)	i	i	i	?	i	i
CCCCCN(C(=O)CN1CCC(Cc2ccccc2)CC1)c1c(N)n(CCCC)c(=O)[nH]c1=O	nt	?	i	i	i	?
CCc1ccc(Nc2cc(C)nc3nc(C)nn23)cc1	i	1.3µM	i	i	?	i[8.37 µM]
COc1ccc(C2C(C(N)=O)=C(C)Nc3nc(CCCO)nn32)cc1 (stereo not given)	i	i	i	i	i	i
COc1cc2cc(C(=O)Nc3ccccc3)c(N)nc2cc1OC	i	2.3µM	i	?	i	i
COc1cccc(C2=NCCc3cc4c(cc32)OCO4)c1OC	i	i	i	i	i	i
COc1ccc(CNC(=O)C(c2ccc(C)o2)N(Cc2cccs2)C(=O)Cc2cccs2)cc1 (stereo not given)	i[9.22 µM]	14.7µM	i	i	i	11.2µM
COc1ccccc1NS(=O)(=O)c1cccc(C(=O)N/N=C(\C)c2ccc(-n3ccnc3)cc2)c1	i	nt	i	13.1µM	i	i
N/N=C(/Cc1nc2ccccc2[nH]1)c1ccc([N+](=O)[O-])cc1	nt	?	i	i	i	?
